Only some compounds are listed: those with a hit (about 1.1% of all), similar ones and a draw of the others.
rTrxR1 inhibitor – rat TrxR1 inhibition; O89049; recombinant rTrxR1, NADPH fluorescence consumption, selenite substrate; Potency, µM (series often up to 114 µM), for the others: at the highest dose activity change, negative = inhibition, most hits filed as inhibitors; hit rate 1% among 390,000; AID 588453; note: potency is the fitted concentration of half-maximal effect; nearly all actives have a fitted effect of over 65% in size
Target sequence (O89049 whole entry, looked up): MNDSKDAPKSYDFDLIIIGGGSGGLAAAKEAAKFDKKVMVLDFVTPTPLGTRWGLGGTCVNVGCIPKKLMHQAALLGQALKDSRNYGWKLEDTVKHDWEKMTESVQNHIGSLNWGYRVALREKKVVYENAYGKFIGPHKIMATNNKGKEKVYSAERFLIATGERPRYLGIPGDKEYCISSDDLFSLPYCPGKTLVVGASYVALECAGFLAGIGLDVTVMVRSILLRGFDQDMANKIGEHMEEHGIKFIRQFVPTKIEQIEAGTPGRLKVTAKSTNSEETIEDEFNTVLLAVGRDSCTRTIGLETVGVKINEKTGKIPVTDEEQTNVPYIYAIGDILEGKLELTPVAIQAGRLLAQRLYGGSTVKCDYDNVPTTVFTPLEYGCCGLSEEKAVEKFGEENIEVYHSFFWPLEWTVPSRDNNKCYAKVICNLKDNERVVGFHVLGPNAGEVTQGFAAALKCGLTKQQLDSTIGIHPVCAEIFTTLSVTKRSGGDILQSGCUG
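Rat TrxR1 (90 nM in the dispensed reagent) was pre-reduced with 400 uM NADPH for 5 min at room temperature, then incubated with compound for 15 min. After 400 uM selenite was added, NADPH fluorescence (Ex 340/Em 450 nm) was followed for 8 min.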
LDHA block – LDHA (human) enzyme inhibition | purified LDHA, NADH/diaphorase-resazurin fluorescence; active compounds read low | activity change, % (values are at about 110 or 230 µM) | hit rate 0.15% among 480,000; in the data active = activity change below about -30%; inconclusive = mostly about -25% to -30%;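 note: plate controls were DMSO wells for no effect and wells without enzyme for full effect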
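LDH5 2 nM; NADH 0.06 mM, pyruvate 0.2 mM; 200 mM Tris pH 7.4, EDTA, Tween-20; 5 min RT. Detection: diaphorase 0.133 mg/mL + resazurin 37 µM, fluorescence ex540/em590 at 0 and 20 min; normalized to enzyme-free and DMSO wells.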
a7 integrin act – integrin-mediated muscular dystrophy alleviation activation. alpha7betagal myoblasts, beta-gal FDG fluorescence, 48 h. Potency, µM (doses to about 38.3 µM), without a hit: top-dose activation, usual class: activators. hit rate 0.064% among 350,000;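 note: potency is the fitted concentration of half-maximal effect; 100% = response of the positive control SU9516; nearly all actives have a fitted effect of over 60% in size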
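Alpha7betagal+/- myoblasts (passage 13) were plated 16-24 hr, then exposed to compounds (1:260 dilution of DMSO stock) for 48 hours at 37C. After MPER lysis, β-galactosidase reporter activity was read as FDG fluorescence (ex 480/em 540) after 30 minutes.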
TrxR1 substrate – substrates of rat thioredoxin reductase 1. O89049. purified TrxR1 substrate turnover, NADPH consumption readout. Potency, µM (series often up to 114 µM), inactives show at the highest dose activity change, negative = substrate turnover. hit rate 0.01% among 390,000; note: potency is the fitted concentration of half-maximal effect; nearly all actives have a fitted effect of over 50% in size
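Rat TrxR1, dispensed at 90 nM, was prereduced with 400 uM NADPH (final) for 5 min at ~22 deg C, then incubated with compound 15 min before 400 uM selenite. A first-read NADPH fluorescence drop versus no-compound background flagged substrates.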
PI4K2A block – inhibitors of human PI4K2A | Q9BTU6 | purified PI4K2A, ADP-Glo luminescence, 1 h; active compounds read low | activity change, negative = inhibition, % at 76.9 µM | hit rate 0.13% among 420,000 | AID 1346378; in the data active = activity change below about -50%; inconclusive = mostly about -30% to -49%;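 note: -100% = wells without enzyme as full effect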
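In this quantitative HTS, ADP production by PI4K2A was quantified luminescently after 1 h at ambient temperature; 100 microM adenosine served as plate-quality control.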
GALK inh – galactokinase (human) inhibition | P51570 | AID 1868 | Potency, µM (titrated, usually from 57.5 µM), for inactives: at the top dose activity change, negative = inhibition, actives largely listed as inhibitors | hit rate 0.007% among 270,000 | Purified GALK, Kinase-Glo residual ATP luminescence; note: potency is the fitted concentration of half-maximal effect
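Kinase-Glo Plus luminescence measured ATP left after a 1 h room-temperature reaction. The reaction used 5 nM GALK, 100 uM galactose and 35 uM ATP at pH 8.0 (20 mM HEPES, 5 mM MgCl2, 60 mM NaCl, 1 mM DTT, 0.01% BSA).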
The depositor's hits bear a star; ? = inconclusive; . = no result given; [ ] = remark or other dose. Unless noted, calls come from the whole dose curve; as a rule, active = well fitted curve in the direction sought with a large enough effect; inconclusive = small, poorly fitted or top-dose-only effect, or another doubt; inactive = no such curve, though single readings can be large; an effect the other way counts as inactive or inconclusive. Unless noted, % is set by controls: 0 for no effect and ±100 for the full control effect.

SMILES	rTrxR1 inhibitor	LDHA block	a7 integrin act	TrxR1 substrate	PI4K2A block	GALK inh
O=C(NN1C(=O)/C(=C/C=C/c2ccco2)SC1=S)c1ccncc1	12.6µM*	14.8	-37.7%	-7.4%	?	-4.3%
COc1ccccc1N1CCN(CC(=O)N2CCCC2)CC1	23.3%[57.1 µM]	-37.2*	19.0%	8.2%[57.1 µM]	3.3	3.0%
CCOc1ccc(C(=O)Nc2cccc3cccnc23)cc1Cl	.	5.4	.	.	.	.
O=C(/C=C/c1cccc(Cl)c1Cl)c1ccccc1OC(F)F	.	8.6	.	.	.	.
CC(=O)OCCNc1cc(Sc2nc3ccccc3[nH]2)c2nonc2c1[N+](=O)[O-]	-92.1%[11.4 µM]	23.0	?	-15.4%	-12.6	0.0%
COc1ccc(NC(=O)CN(C)CC(=O)c2c(C)[nH]c3ccccc23)cc1	22.4µM*	3.0	-6.7%	-0.1%	-0.8	.
CSc1nnc(-c2ccco2)c(-c2ccco2)n1	15.8µM*	7.4	-19.4%	-9.4%	-12.9	-3.0%
COc1cc(-c2nnc(SCC(=O)Nc3ccc4c(c3)OCCO4)o2)cc(OC)c1OC	18.1%	-0.4	-27.3%	2.2%	-55.5*	0.5%
CCC(C)NCCCOc1ccc(Cl)cc1C(C)(C)C (stereo unspecified)	-12.0%	-41.1*	-21.1%	-12.2%	-3.0	0.4%
COc1ccc(NC(=O)CCn2c(=O)c3cccn3c3ccccc32)cc1	-23.6%	-12.2	?	-17.9%	3.1	1.3%
Cc1ccc(OCCNC(=O)/C=C/c2ccco2)cc1C	11.2µM*	-1.3	-15.2%	3.8%	-9.8	0.6%
COc1ccc(C(=O)CCN2CCN(c3ccccc3OC)CC2)cc1	14.1µM*	-0.9	-69.4%	0.1%	7.6	1.5%
COc1ccc(N2C(N)=C(C#N)C(c3cccnc3)C3=C2CC(C)(C)CC3=O)cc1 (stereo unspecified)	?	0.5	-28.3%	9.7%[57.1 µM]	-5.4	0.5%
O=C(OCc1nc(-c2ccccc2)oc1COC(=O)c1ccco1)c1ccco1	3.16µM*	2.2	8.7%	5.1%	1.0	-1.8%
COC(=O)c1ccc(C(C2C(=O)CC(C)(C)CC2=O)C2C(=O)CC(C)(C)CC2=O)cc1	-46.1%	1.1	-12.8%	-2.2%[57.1 µM]	1.0	3.5%
CCN(CC)c1ccc(S(=O)(=O)N2CCOCC2)cc1NC(=O)COC(=O)/C=C/c1ccc(C)o1	70.8µM*	-0.6	-1.3%	-10.0%	2.7	.
C=C(C)COc1cccc(N)c1	.	16.6	.	.	.	.
CCOc1cc(CNCc2ccco2)ccc1OCc1ccccc1	.	1.3	.	.	.	.
Cc1ccc(NC(=O)CSc2nnc(-c3ccco3)c(-c3ccco3)n2)cc1	1µM*	6.2	-46.5%	-12.7%	-23.8	4.8%
Cc1nnc(SCC2=C(C(=O)O)N3C(=O)C(NC(=O)Cn4ncc(Cl)c4C)C3SC2)s1 (stereo unspecified)	22.4µM*	0.1	-33.7%	-0.1%	-15.2	-0.3%
CC1(C)CCC(=O)c2ccccc21	7.4%[57.1 µM]	-2.5	5.9%	5.3%[57.1 µM]	-0.9	.
COC(=O)c1ccccc1S(=O)(=O)N1CCC(C(=O)NCCc2ccccn2)CC1	.	14.5	.	.	.	.
CCS(=O)(=O)c1ncc(Cl)c(C(=O)Nc2ccccc2)n1	2.51µM*	-11.7	.	-3.9%	-6.4	.
O=C(O)/C=C/C(=O)Nc1ccc(O)cc1	70.8µM*	13.1	-4.5%	-1.3%	-20.1	.
Cc1cc(C(=O)N/N=C/c2cc(Br)c(Br)o2)n[nH]1	35.5µM*	14.3	?	-1.2%	-20.0	-2.5%
O=C(CSc1nnc(C2CC2)n1C1CC1)c1cccs1	3.9%	-0.7	10µM*	6.0%	-1.1	.
O=S(=O)(NCC(c1ccco1)N1CCOCC1)c1ccc(Cl)cc1 (stereo unspecified)	12.3%[57.1 µM]	-0.5	14.1µM*	4.2%[57.1 µM]	-3.5	1.9%
Cc1ccc(F)cc1NC(=O)c1nn(Cc2ccccc2)c(=O)c2ccccc12	.	-3.4	.	.	.	.
Cn1cc(S(=O)(=O)N2CCC(C(=O)Nc3cccc(Br)c3)CC2)cc1C(N)=O	.	-8.6	.	.	.	.
CCOC(=O)c1c(NC(N)=O)sc(C)c1C	11.7%	-0.3	-20.3%	6.6%	1.2	-0.3%
